What all share (assay type): functional
The target of assay [1] is Solute carrier family 2, facilitated glucose transporter member 1 (Homo sapiens) (UniProt P11166). The assay can be described thus: ST_JUDE_LEISH: Cytotoxicity at 2uM final concentration against transgenic Leishmania Mexicana promastigotes LmGLUT1 that are glucose transport deficient and complemented with the human glucose transporter GLUT1. Activity is measured by DNA content using SYBR green in vitro.

Assay [2] has as its target Hexose transporter 1 (Plasmodium falciparum) (UniProt O97467). The experiment in a line: ST_JUDE_LEISH: Cytotoxicity at 2uM final concentration against transgenic Leishmania Mexicana promastigotes LmPfHT that are glucose transport deficient and complemented with the Plasmodium falciparum hexose transporter. Activity is measured by DNA content using SYBR green in vitro.

The target in assay [3] is Glucose transporter (Leishmania mexicana) (UniProt O61059). The assay can be described thus: ST_JUDE_LEISH: Cytotoxicity at 2uM final concentration against transgenic Leishmania Mexicana promastigotes LmGT2 that are glucose transport deficient and complemented with the L. Mexicana glucose transporter 2. Activity is measured by DNA content using SYBR green in vitro.

Consider 24 compounds from ChEMBL document CHEMBL3433997, “St. Jude Leishmania screening dataset” (2016).

Molecules are shown by their SMILES.

Sequence of Solute carrier family 2, facilitated glucose transporter member 1 (Homo sapiens) (P11166 whole entry): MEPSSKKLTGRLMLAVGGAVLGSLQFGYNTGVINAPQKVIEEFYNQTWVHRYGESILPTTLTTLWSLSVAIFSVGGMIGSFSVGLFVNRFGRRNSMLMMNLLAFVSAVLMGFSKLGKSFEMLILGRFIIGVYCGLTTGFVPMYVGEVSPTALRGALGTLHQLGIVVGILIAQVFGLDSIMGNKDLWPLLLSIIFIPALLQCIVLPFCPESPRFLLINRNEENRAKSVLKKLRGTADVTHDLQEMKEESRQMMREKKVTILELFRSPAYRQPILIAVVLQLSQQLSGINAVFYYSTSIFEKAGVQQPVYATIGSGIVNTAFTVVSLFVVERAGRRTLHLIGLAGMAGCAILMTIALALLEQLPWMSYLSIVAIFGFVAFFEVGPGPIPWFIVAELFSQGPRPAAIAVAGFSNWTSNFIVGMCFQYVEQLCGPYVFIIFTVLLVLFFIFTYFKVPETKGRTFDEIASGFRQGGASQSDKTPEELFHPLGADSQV

For orientation: inhibition means the relative decrease from the control value, in per cent. For `CC1(C)NC(N)=NC(=N)N1OCCOc1ccc2ccccc2c1`, the inhibition in assay [1] is 0.95%; in assay [2], -0.86%; in assay [3], 1.3%.

With `COc1cccc(Nc2nc(C)cc(NC3CCCC3)n2)c1`, the inhibition worked out at 21.5% in assay [1], 9.71% in assay [2] and 5.08% in assay [3].

On to `COc1ccc(-c2cc(-c3ccc(S(C)(=O)=O)cc3)cnc2N)cn1`, for which the inhibition in assay [1] was determined as 1.1%; in assay [2] it was 0.74%; in assay [3], 3.66%.

Regarding `O=C(Cc1c[nH]cn1)Nc1ccc(-c2cccc(-c3nc4cc(C(F)(F)F)ccc4[nH]3)c2)cc1`, the inhibition was -0.04% in assay [1], 0.42% in assay [2] and 1.12% in assay [3].

Consider `COCCOc1ccc(C(F)(F)F)cc1NC(=O)Cc1c(F)cccc1Cl`, for which the inhibition in assay [1] is 11.3%; in assay [2], 8.21%; in assay [3], 6.01%.

Turning to `FC(F)(F)c1ccc2[nH]ccc(=NN=Cc3ccc(Cl)cc3)c2c1`, the values for the inhibition in assay [1], in assay [2] and in assay [3] were 3.42%, 3.11% and 2.9%, respectively.

As to `CN1CCN(CCCN(Cc2ccc(-c3ccc(CNC4CCCC4)cc3)cc2)C(=O)CCC2CCCC2)CC1`, the inhibition came to 76.5% in assay [1], 79.8% in assay [2] and 5.69% in assay [3].

For `COc1ccc(N(C)Cc2cnc3nc(N)nc(N)c3n2)cc1`, the results for the inhibition in assay [1], in assay [2] and in assay [3] were 1.5%, 1.84% and 2.61%, respectively.

On to `Cc1ccc(CN2CCCN(Cc3cccc(NC(=O)c4ccc(-c5ccccc5)cc4)c3)CC2)cc1C`, for which the inhibition turned out to be 3.45% in assay [1], 2.98% in assay [2] and 2.82% in assay [3].

Turning to `Cc1nc(NCc2ccccc2)cc(NCC(O)c2ccc(O)cc2)n1` (configuration not stated), the results for the inhibition in assay [1], in assay [2] and in assay [3] were 8.37%, 8.57% and 7.2%, respectively.

`c1ccc2cc3c(Nc4ccc(N5CCCCC5)cc4)ccnc3cc2c1`: the inhibition in assay [1] is 2.76%; in assay [2] it was 4.37%; in assay [3] it was 2.3%.

Consider `O=C(NC1CCC(CCN2CCc3ccc(-c4cnccn4)cc3CC2)CC1)c1cccc(-n2cccn2)c1` (configuration not stated), for which the results for the inhibition in assay [1], in assay [2] and in assay [3] were 10.2%, 7.38% and 8.56%, respectively.

Turning to `Cc1ccc2cc(C3NC(=O)c4ccccc4N3)c(Cl)nc2c1` (configuration not stated), the inhibition in assay [1] is 18.9%; in assay [2], 16.3%; in assay [3] it was 14.9%.

Regarding `CC(C)CCNc1nc(NCc2ccccc2)c2cc(O)ccc2n1`, the inhibition amounted to 5.89% in assay [1], 5.74% in assay [2] and 1.03% in assay [3].

For `CCn1cc(C=C2Oc3c(ccc(O)c3CN3CCCCC3C)C2=O)c2ccccc21` (configuration not stated), the inhibition was determined as 4.31% in assay [1], 5.13% in assay [2] and 3.81% in assay [3].

Take `Cc1cc2ccccc2n1CC(=O)N1CC(C(=O)N2CCCCC2)Oc2ccccc21` (configuration not stated): the inhibition in assay [1] was -0.25%; in assay [2], 3.02%; in assay [3], 2.89%.

On to `O=C(NCCCCN1CCC(c2ccc3c(c2O)CCCC3)CC1)c1ccc(NC(=O)c2ccc(Cl)cc2)cc1`, for which the results for the inhibition in assay [1], in assay [2] and in assay [3] were 1.7%, 2.56% and 0.97%, respectively.

In the case of `CC1CC(C)CN(CC(O)CNC(=O)Nc2ccc(Br)cc2)C1` (configuration not stated), the values for the inhibition in assay [1], in assay [2] and in assay [3] were 6.62%, 5.27% and 3.33%, respectively.

Turning to `COc1ccc(CN(C)Cc2cc(C(C)C)c(C)cc2O)cc1F`, the figures for the inhibition in assay [1], in assay [2] and in assay [3] were 2.07%, 1.85% and -2.13%, respectively.

Regarding `COc1ccc(-c2cccc(NC(=O)c3cccc(C#N)c3)c2)cc1CN1CCC(O)CC1`, the inhibition worked out at 3.79% in assay [1], 3.97% in assay [2] and 4.2% in assay [3].

For the compound `COc1ccc(C=NNc2cc(C)nc3ccc(OC)cc23)c(OC)c1`, the inhibition in assay [1] is 8%; in assay [2], 7.55%; in assay [3], 2.56%.

Regarding `O=C(NCc1cccc2ccccc12)[C@@H]1CCCN1C(=O)c1ccc(O)c(-c2ccc(Cl)c(Cl)c2)c1`, the inhibition in assay [1] came to 3.99%; in assay [2] it was 2.59%; in assay [3] it was 1.99%.

As to `CC(C)Cn1cc(C2CCN(CCN3CCC(CNC(=O)c4ccc(NC(=O)c5cc(Cl)cc(Cl)c5)cc4)CC3)CC2)c2ccccc21`, the values for the inhibition in assay [1], in assay [2] and in assay [3] were 1.27%, 4.22% and 1.97%, respectively.

On to `Cc1c(F)cc(C(=O)NC2CC2)cc1-c1ccc2c(cnn2S(=O)(=O)c2cccs2)c1`, for which the inhibition was found to be 2.62% in assay [1], 5.11% in assay [2] and 0.02% in assay [3].
